# Experimental data reported in PubChem BioAssay (NCI).
# The panel holds about 83,000 compounds, 20% with a hit somewhere; the sample as a whole holds those more often.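 The endpoint reported here, percent growth, reads 100 for growth as untreated, 0 for no net growth and -100 for all cells dead.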 A number with no mark means an inactive call. The source made the active and inactive calls. The calls were made as follows: active = growth percent below 10; inactive = the rest.
# What was measured:
# Assay in all cases: NCI-60 one-dose screen, 48 h (100 = growth as untreated, 0 = no growth, -100 = all killed)
# HCT-15 colon = details: 10 µM unless noted
# SNB-75 CNS = details: 10 µM
# U251 CNS = details: 10 µM unless noted
# PC-3 prostate = details: 10 µM unless noted
# SK-MEL-5 melanoma = details: 10 µM unless noted
# UACC-62 melanoma = details: 10 µM unless noted
# LOX IMVI melanoma = details: 10 µM unless noted
# SK-MEL-28 melanoma = details: 10 µM unless noted
# HT29 colon = details: 10 µM unless noted
# SNB-19 CNS = details: 10 µM unless noted
SMILES,growth (HCT-15 colon) [%],growth (SNB-75 CNS),growth (U251 CNS),growth (PC-3 prostate),growth (SK-MEL-5 melanoma),growth (UACC-62 melanoma),growth (LOX IMVI melanoma),growth (SK-MEL-28 melanoma),growth (HT29 colon),growth (SNB-19 CNS) [%]
C=C[C@@H]1C[C@@H]2Cc3cc(Cl)ccc3N1O2,97.7,93.3%,89.7%,94.9%,102%,96.5%,92.5%,103%,–,–
O=S1(=O)CCC(N(/N=C/c2ccco2)c2ccccc2)C1 (configuration not stated),–,132%,99%,93.1%,103%,100%,94.1%,115%,96.3%,104
C=C(C)[C@@H]1CC[C@]2(C(=O)N3CCNCC3)CC[C@]3(C)[C@H](CC[C@@H]4[C@@]5(C)C/C(=C/c6ccncc6)C(=O)C(C)(C)[C@@H]5CC[C@]43C)[C@@H]12,–,96.4%,101%,94.4%,99.6%,103%,97.2%,–,109%,99.5
COP(=O)(OC)/C(=N\NS(=O)(=O)c1ccc(C)cc1)c1ccccc1,112,–,105%,86.5%,97.9%,96.7%,102%,110%,–,94.7
OCc1ncc(-c2ccccc2)s1,–,78.8%,–,89.4%,105%,106%,–,132%,102%,98.5
N#Cc1ccc(N2Cc3ccccc3OC3=C2C(=O)c2c(O)ccc(O)c2C3=O)cc1,–,76%,10.2%,-25.6% (active),59.9%,-26.3% (active),-49.7% (active),-32.2% (active),-62.4% (active),27.6
C=C1C(=O)O[C@H]2[C@H]1CC/C(COC(=O)NCc1ccccc1OC)=C\CC[C@@]1(C)O[C@@H]21,–,77.4%,74.8%,52.4%,92.8%,23.4%,5.34% (active),47.5%,-3.76% (active),57.6
NC(=N\N=C/c1ccc(O)cc1)/C(N)=N\N=C/c1ccc(O)cc1,–,94.4%,72.3%,33.1%,28.7%,30.3%,28.7%,88.2%,105%,92.7
c1cc2[nH]ncc2cc1-c1nc2ccc3[nH]ncc3c2c2c1CCC2,–,34.9%,43.6%,54.5%,56.6%,15.4%,40.4%,–,37.9%,–
O=C(/C=C/c1cc(-c2ccc3c(c2)OCO3)n[nH]1)c1ccc2c(c1)OCO2,–,101%,75.7%,74.6%,98%,97.4%,87.6%,109%,100%,72
CC(C)NCCCNC1=C(Cl)C(=O)c2ccccc2C1=O,–,79.4%,52.9%,57.5%,44.3%,92.7%,25.9%,112%,83.1%,106
O=C(CSc1nc2ccccc2[nH]1)Nc1ccc(-c2nc3ccccc3s2)c(Cl)c1,–,-28.5% (active),–,26.3%,23.4%,49.3%,–,0.271% (active),14.7%,65
CCOC(=O)c1ccc2c(c1)c1c(C)c3cccnc3c(C)c1n2C,–,68%,48.1%,58.3%,69.9%,49.2%,22.9%,85.3%,47.4%,56.4
Fc1ccccc1-c1nc(-c2nc3cc(Cl)c(Cl)cc3[nH]2)c2ccccn12,–,38.1%,95%,62.2%,79.4%,83.1%,79.9%,83.9%,70.8%,93.1
CC1(C)C(=O)/C(=C\c2ccc(C(F)(F)F)cc2)C[C@]2(C)[C@H]3CC[C@@H]4[C@H]5[C@H](C(=O)/C=C/c6ccc(C(F)(F)F)cc6)CC[C@]5(CO)CC[C@@]4(C)[C@]3(C)CC[C@@H]12,–,83.7%,92.8%,84%,94.1%,84.3%,–,110%,104%,92.6
Clc1ccccc1-c1nc2ccccc2[nH]1,–,84.1%,–,94.4%,102%,98.2%,–,113%,103%,90
COc1cc(NCCCCCN)c2ncccc2c1,–,–,107%,108%,111%,–,103%,114%,118%,–
CCCCCCCC/C=C/CCCCCCCC1=NC(C)(C)CN1C(C)(C)CO,–,38.5%,-68.1% (active),44.9%,4.8% (active),-25.3% (active),-100% (active),-63.9% (active),-57.8% (active),57.9
